The supplement of paper PMC11732987, “Enantioselective OTUD7B fragment discovery through chemoproteomics screening and high-throughput optimisation” (Communications Chemistry, 2025)

Tests used:
Experiment in all cases: log2 ratio of Biotin-Ahx-Ub-VS probe labelling (fragment/DMSO); higher = less target engagement (more negative = stronger competition), active = hit call of the paper (q ≤ 0.05, log2 ratio ≤ -1)
Conditions in all cases: compound concentration: 200 uM; treatment time: 3 h
[1] = biological target: USP9X (UniProt Q93008)
Procedure, shortened: (§1)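 Fragment (200 µM) or vehicle was incubated for 3 h with triplicate HEK293T lysate samples of 495 µg, which were then treated with Biotin-Ahx-Ub-VS at 0.5 µM final for 1 h. Labelled DUBs were enriched on NeutrAvidin, digested with LysC and trypsin, and analysed by diaPASEF LC-MS/MS. Values are average log2 fragment/vehicle ratios from an unpaired t-test on global-median-normalised Spectronaut label-free quantities, using proteins with ≥2 unique peptides.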

[2] = biological target: UniProt O00487
Sequence of UniProt O00487 (O00487 whole entry): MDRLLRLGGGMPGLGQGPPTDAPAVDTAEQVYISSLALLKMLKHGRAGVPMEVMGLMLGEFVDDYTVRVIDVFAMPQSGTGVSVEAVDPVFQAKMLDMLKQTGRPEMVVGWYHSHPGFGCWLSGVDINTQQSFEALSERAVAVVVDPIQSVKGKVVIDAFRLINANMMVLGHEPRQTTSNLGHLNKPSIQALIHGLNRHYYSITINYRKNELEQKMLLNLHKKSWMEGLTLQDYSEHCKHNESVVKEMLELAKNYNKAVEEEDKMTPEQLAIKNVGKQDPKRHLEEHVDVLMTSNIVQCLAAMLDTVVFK
Procedure, shortened: as §1

[3] = biological target: UniProt O00507
Sequence of UniProt O00507 (O00507 whole entry): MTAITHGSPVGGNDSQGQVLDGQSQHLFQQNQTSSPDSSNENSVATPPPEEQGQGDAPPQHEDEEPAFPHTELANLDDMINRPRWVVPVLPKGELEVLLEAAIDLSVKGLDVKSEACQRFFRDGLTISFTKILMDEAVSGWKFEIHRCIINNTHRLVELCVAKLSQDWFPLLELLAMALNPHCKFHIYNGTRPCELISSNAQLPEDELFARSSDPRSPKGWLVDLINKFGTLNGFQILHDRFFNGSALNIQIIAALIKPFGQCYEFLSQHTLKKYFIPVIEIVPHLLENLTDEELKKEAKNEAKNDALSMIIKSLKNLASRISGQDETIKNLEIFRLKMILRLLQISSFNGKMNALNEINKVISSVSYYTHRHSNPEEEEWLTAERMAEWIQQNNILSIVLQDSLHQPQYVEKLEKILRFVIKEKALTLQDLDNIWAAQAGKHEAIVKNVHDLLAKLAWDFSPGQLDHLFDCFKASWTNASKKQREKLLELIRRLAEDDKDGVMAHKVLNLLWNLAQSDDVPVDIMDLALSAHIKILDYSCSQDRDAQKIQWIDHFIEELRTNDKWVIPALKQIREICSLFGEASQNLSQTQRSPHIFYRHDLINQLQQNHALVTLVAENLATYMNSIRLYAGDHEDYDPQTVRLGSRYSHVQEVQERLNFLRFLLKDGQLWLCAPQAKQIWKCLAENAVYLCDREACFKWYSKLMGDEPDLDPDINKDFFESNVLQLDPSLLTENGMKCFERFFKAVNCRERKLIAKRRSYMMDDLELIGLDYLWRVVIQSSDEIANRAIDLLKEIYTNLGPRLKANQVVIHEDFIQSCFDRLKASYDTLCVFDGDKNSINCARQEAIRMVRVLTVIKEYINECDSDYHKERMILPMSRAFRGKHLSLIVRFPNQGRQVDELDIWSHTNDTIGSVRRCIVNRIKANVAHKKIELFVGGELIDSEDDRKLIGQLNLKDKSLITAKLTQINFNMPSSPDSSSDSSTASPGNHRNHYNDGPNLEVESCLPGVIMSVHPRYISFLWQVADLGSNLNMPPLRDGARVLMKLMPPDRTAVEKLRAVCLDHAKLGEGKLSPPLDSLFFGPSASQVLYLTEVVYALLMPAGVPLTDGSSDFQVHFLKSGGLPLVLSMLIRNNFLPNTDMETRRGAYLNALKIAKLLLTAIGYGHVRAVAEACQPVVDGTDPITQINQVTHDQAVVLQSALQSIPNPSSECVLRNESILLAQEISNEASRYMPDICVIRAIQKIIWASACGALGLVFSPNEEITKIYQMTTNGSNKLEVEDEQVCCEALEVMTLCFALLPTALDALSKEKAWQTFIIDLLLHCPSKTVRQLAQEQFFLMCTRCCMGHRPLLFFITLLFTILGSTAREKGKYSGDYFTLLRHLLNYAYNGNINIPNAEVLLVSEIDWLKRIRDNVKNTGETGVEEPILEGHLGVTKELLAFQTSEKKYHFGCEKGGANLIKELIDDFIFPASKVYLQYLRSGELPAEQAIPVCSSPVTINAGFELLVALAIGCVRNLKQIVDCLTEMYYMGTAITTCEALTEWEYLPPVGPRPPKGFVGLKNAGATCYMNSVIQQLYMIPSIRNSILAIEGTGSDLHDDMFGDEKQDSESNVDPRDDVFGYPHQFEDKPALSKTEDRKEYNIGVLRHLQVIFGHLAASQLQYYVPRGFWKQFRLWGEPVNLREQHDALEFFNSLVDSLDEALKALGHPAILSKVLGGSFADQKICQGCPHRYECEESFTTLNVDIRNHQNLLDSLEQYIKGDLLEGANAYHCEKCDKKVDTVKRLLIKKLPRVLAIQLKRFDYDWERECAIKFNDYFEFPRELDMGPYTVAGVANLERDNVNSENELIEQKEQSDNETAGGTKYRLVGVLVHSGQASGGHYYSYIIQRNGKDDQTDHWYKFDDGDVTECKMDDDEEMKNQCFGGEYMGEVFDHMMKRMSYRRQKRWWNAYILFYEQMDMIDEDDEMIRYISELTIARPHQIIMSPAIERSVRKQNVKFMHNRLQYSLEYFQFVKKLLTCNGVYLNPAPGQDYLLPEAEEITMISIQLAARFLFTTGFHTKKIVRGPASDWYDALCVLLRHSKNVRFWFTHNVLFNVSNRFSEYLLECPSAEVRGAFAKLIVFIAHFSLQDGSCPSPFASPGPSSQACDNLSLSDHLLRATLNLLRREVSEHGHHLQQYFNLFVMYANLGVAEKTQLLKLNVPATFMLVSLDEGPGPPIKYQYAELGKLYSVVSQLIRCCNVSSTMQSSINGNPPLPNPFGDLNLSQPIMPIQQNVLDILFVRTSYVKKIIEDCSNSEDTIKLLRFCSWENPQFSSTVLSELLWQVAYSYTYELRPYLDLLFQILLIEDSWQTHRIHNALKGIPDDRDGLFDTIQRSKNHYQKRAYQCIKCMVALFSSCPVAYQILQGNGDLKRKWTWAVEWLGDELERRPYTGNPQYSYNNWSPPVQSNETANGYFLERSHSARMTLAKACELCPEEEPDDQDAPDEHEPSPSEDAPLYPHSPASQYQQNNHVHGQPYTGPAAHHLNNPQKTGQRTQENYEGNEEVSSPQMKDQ
Procedure, shortened: as §1

[4] = biological target: UniProt P51784
Sequence of UniProt P51784 (P51784 whole entry): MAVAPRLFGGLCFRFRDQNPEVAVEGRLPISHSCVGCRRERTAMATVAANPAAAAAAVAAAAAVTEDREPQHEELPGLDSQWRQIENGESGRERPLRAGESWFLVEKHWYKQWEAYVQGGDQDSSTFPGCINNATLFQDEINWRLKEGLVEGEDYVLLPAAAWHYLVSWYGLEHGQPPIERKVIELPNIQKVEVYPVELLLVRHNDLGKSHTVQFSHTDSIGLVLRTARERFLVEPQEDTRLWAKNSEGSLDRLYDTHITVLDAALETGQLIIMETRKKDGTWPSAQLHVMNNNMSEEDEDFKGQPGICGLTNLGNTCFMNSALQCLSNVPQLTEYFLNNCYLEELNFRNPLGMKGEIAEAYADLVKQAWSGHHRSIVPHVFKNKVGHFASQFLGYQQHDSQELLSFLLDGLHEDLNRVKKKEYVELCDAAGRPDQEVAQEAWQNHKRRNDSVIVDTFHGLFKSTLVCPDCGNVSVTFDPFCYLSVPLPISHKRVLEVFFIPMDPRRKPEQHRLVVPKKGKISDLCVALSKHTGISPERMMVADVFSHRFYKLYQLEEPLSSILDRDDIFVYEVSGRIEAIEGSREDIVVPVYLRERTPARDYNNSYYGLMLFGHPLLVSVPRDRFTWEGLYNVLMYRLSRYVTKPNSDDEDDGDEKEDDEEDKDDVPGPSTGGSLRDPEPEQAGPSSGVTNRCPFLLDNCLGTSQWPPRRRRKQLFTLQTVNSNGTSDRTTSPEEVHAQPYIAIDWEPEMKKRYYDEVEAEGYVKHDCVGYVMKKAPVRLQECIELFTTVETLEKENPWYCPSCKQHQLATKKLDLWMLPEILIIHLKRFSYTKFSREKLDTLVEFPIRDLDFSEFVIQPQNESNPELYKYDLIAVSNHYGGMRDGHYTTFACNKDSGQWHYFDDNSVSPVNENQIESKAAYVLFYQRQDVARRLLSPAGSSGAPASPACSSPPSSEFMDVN
Procedure, shortened: as §1

[5] = biological target: T1, UniProt Q5T2D3
T1 sequence (whole entry): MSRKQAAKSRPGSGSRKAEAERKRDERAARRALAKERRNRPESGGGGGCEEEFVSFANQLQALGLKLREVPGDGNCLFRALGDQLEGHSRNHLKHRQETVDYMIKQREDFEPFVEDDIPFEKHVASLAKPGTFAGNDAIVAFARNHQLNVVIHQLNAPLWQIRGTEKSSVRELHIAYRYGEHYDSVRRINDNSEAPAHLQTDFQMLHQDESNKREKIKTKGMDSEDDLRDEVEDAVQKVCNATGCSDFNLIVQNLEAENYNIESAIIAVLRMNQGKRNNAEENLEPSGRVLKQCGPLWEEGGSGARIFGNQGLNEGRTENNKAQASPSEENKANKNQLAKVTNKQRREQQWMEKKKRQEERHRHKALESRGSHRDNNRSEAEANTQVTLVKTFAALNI
Procedure, shortened: as §1

[6] = biological target: T2, UniProt Q8TE49
T2 sequence (whole entry): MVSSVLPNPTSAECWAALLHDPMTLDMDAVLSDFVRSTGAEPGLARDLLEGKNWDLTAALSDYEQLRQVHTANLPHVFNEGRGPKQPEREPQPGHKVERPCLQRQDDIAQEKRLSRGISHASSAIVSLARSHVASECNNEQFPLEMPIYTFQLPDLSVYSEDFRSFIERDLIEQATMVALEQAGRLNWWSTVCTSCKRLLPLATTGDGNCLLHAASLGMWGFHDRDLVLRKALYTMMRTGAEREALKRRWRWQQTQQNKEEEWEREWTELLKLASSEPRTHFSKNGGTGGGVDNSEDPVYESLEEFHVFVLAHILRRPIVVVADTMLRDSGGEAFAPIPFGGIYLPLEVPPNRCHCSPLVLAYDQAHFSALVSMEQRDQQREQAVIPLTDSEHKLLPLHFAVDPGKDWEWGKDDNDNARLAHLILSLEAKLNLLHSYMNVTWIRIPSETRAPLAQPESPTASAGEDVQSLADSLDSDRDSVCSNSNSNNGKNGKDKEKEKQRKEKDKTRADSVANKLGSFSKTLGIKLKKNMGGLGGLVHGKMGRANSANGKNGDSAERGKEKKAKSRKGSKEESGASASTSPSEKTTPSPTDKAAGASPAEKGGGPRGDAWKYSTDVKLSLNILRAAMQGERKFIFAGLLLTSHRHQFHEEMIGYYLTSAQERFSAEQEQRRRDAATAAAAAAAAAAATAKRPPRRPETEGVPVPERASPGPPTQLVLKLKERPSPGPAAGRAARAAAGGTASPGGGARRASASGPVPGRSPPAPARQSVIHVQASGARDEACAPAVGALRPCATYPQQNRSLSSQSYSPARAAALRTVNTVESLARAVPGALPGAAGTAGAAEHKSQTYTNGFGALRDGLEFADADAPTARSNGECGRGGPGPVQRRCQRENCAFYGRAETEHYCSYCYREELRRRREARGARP
Procedure, shortened: as §1

[7] = biological target: T3, UniProt Q9P2H5
T3 sequence (whole entry): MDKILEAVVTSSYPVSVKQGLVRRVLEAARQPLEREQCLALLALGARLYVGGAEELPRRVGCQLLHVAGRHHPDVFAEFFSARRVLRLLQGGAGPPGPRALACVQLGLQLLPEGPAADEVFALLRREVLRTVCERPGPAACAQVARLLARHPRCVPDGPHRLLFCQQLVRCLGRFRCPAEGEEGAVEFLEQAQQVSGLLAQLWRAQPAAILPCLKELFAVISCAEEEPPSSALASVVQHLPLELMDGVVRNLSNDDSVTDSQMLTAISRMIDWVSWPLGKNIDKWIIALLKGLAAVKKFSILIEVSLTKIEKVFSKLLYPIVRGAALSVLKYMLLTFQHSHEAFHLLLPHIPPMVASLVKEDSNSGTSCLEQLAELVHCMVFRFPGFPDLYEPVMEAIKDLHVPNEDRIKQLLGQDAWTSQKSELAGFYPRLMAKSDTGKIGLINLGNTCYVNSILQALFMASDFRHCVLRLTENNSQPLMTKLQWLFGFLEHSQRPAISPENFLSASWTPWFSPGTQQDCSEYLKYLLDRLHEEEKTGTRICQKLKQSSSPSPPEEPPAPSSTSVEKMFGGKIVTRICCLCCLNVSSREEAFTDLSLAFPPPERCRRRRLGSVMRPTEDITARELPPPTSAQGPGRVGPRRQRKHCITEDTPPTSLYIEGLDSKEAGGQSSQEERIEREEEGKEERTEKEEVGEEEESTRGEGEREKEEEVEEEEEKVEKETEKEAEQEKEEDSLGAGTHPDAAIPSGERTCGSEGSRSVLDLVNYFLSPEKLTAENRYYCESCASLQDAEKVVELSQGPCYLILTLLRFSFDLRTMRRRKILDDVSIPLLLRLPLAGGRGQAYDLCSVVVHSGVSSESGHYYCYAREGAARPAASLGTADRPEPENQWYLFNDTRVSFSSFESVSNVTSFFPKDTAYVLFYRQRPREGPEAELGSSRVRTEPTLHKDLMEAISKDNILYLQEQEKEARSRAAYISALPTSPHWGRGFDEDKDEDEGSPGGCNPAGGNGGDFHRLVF
Procedure, shortened: as §1

[8] = biological target: T4, UniProt Q9UGI0
T4 sequence (whole entry): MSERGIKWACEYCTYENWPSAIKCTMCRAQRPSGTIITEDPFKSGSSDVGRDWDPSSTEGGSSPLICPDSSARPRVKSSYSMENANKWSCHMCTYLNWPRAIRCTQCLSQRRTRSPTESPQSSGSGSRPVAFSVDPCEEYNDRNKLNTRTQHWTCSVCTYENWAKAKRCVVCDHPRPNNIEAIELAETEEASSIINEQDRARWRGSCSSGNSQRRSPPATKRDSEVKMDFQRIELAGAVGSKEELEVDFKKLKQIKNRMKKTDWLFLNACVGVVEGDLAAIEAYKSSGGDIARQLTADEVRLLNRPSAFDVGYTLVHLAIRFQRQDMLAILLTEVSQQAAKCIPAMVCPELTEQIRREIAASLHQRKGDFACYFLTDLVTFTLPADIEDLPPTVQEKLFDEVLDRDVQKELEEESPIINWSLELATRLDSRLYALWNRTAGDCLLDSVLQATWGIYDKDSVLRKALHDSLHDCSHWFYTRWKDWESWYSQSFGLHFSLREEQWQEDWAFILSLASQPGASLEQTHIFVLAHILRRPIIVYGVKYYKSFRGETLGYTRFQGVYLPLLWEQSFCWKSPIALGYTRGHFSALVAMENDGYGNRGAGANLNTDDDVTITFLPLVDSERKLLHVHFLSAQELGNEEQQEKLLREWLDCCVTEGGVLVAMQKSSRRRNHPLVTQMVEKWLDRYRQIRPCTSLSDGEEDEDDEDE
Procedure, shortened: as §1

[9] = biological target: T5, YOD1 (UniProt Q5VVQ6)
T5 sequence (whole entry): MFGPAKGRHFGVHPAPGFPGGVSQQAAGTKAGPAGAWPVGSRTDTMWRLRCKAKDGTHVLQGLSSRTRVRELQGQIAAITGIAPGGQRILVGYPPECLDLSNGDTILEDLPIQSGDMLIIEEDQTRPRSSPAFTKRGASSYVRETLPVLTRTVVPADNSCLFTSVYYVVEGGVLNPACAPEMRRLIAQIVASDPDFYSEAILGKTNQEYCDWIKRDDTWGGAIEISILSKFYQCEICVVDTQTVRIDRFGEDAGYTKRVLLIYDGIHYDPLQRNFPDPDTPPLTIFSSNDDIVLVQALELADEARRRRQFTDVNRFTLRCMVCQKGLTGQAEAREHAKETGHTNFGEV
Procedure, shortened: as §1

Measured: log2 ratio of Biotin-Ahx-Ub-VS probe labelling

CC(c1ccccc1)N(C)C(=O)CCl (centres undefined)
inactive: [1] -0.115 | [2] -0.0533 | [3] -0.143 | [4] -0.169 | [5] -0.0617 | [6] -0.555 | [7] -0.0284 | [8] -0.295 | [9] 0.101
